GDH-TPI counter-1 – GDH-TPI coupling enzyme inhibitors, primary screen, artefact control for M. tuberculosis FBA inhibitor project, biochemical, absorbance, full deck; GDH-TPI coupled enzyme counterscreen, NADH absorbance; inhibition, % at 4.8 µM; actives 1.2% (n = 360,000); AID 588335, 2011; in the data active means inhibition above about 30%;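 further: 0% = DMSO wells and 100% = wells lacking the enzyme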
Mtb FBA inh – Mtb FBA enzyme inhibitors, primary screen, biochemical, fluorescence, strain H37Rv; Fructose-bisphosphate aldolase (Mycobacterium tuberculosis (strain ATCC 25618 / H37Rv)), …; inhibition, % at 1 µM; actives 2.3% (n = 360,000); purified M. tuberculosis FBA, fluorescence read-out;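 further: 0% = vehicle and 100% = reference inhibitor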
Target sequence (P9WQA3 whole entry, looked up): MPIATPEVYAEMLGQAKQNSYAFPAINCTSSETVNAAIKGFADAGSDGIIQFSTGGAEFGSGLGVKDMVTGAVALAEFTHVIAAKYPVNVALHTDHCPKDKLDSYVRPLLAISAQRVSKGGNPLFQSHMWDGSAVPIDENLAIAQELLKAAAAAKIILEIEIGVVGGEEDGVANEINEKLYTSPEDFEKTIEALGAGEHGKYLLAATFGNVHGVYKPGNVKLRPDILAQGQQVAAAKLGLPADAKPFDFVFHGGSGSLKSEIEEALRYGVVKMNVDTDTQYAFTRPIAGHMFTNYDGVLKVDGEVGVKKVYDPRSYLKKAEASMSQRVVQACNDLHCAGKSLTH
PrPC TRFRET – inhibitors of human cell surface prion protein PrPC, primary screen, cell-based, TR-FRET. Major prion protein (Homo sapiens), P04156. TR-FRET read-out. inhibition, % at 13.8 µM. actives 0.43% (n = 370,000). AID 720596, 2013; in the data active means inhibition above about 24%; further: 0% = median of the test wells and 100% = reference compound wells
BJeLR viability – MLPCN primary cell-based screen for lethality selective to Ras in HRASV12 cells | actives 0.17% (n = 300,000) | BJeLR (HRASV12) viability, CellTiter-Glo ATP luminescence, 48 h | AID 1554, 2009 | inhibition, % (no concentration beside the values); in the data active means inhibition above about 50%
RecA splice inh – Mtb RecA intein splicing inhibitors, primary screen, biochemical, fluorescence, HTS; actives 0.75% (n = 290,000); Protein RecA (Mycobacterium tuberculosis (strain ATCC 25618 / H37Rv)), P9WHJ3; inhibition, % (test concentration not listed); AID 2221, 2009; cell-free RecA intein splicing; in the data active means inhibition above about 30%;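 further: 0% = vehicle wells and 100% = reference inhibitor control wells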
Mtb FBA confirm – M. tuberculosis aldolase blockers, biochemical, fluorescence, strain H37Rv, confirmation. inhibition, % at 1 µM. purified M. tuberculosis FBA, fluorescence read-out. actives 78% (n = 5,600). AID 651616, 2012. shares compounds with Mtb FBA inh;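 further: 0% = vehicle wells and 100% = reference inhibitor wells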
GDH-TPI counter-2 – GDH-TPI coupling enzyme inhibitors, artefact control for M. tuberculosis FBA inhibitor project, biochemical, fluorescence, high throughput. shares compounds with Mtb FBA inh. GDH-TPI coupled enzyme counterscreen. inhibition, % at 1 µM. actives 81% (n = 5,600). AID 652141, 2013; in the data active means inhibition above about 10%
The depositor's hits bear a star; . = no result given; + = active, no number. Most compounds without a hit are left out; they make up all but 4.2% or so of the library. Unless noted, no stated cut-off is given here; in the data, active means inhibition above about 27%; inactive means the rest.

SMILES | GDH-TPI counter-1 | Mtb FBA inh | PrPC TRFRET | BJeLR viability | RecA splice inh | Mtb FBA confirm | GDH-TPI counter-2
COc1cc2c(cc1OC)CSC1C(=O)N(C)C(SC2)C(=O)N1C | . | . | 0 | . | . | . | .
COc1cccc(CN[C@@H]2CC[C@@]34CCCN3C(=O)CCC[C@H]4C2)c1 | . | . | -5 | . | . | . | .
Cc1ccc(-c2nc3ncccc3o2)cc1NC(=O)CC(C)C | -2 | 30* | 0 | -2 | -3 | 5 | -7
CS(=O)(=O)c1ccc2nc(NC(=O)c3cccc(NS(=O)(=O)c4ccc(F)c(F)c4)c3)sc2c1 | 10 | 29* | 8 | 6 | -1 | 151* | 139*
O=C(O)c1ccccc1Sc1ncnc2sccc12 | 0 | -1 | 5 | -9 | -2 | . | .
CCCC(=O)Nc1nc2nc(-c3ccccc3)cc(-c3ccccc3)n2n1 | 18 | 7 | -4 | -14 | -2 | . | .
CCNC(=S)N/N=C/c1ccc(OCCOc2ccccc2C)cc1 | 15 | -1 | 2 | -1 | 1 | . | .
O=C(NCCc1ccccc1)C1CC(=O)N(c2ccc3c(c2)OCCO3)C1 (stereo unspecified) | -2 | 28* | 0 | -1 | -6 | 38* | 21*
O=C(Cn1c(=O)n(Cc2ccc(F)cc2)c(=O)c2ccccc21)NCC1CCCO1 (stereo unspecified) | -3 | 2 | 3 | 3 | -1 | . | .
Cc1nc2nc(-c3ccccc3)[nH]n2c(=O)c1C | 10 | 13 | -4 | 2 | 0 | . | .
Cc1c[nH]c2cccc(-c3cccc4ccccc34)c12 | . | . | -11 | . | . | . | .
c1ccc2c(c1)[nH]c1c(N3CCN(C4CCCCC4)CC3)ncnc12 | 7 | 33* | 1 | 5 | 1 | 40* | 22*
O=C(Nc1ccc(Cl)cn1)c1cc2c(s1)-c1ccccc1OC2 | 11 | 47* | -8 | -12 | -30 | 26 | 20*
COc1cc(C#Cc2c(-c3ccccc3)n(C)c3ccccc23)cc(OC)c1 | 8 | 38* | 2 | -13 | 8 | 4 | -4
COc1ccc(CCNC(=O)Cn2ncc3c2-c2cc(C)ccc2OC3)cc1 | . | . | -4 | . | . | . | .
CN(C(=O)[C@@H](Cc1ccccc1)NC(=O)[C@H]1O[C@@H](n2cnc3c(=O)[nH]c(N)nc32)[C@H](O)[C@@H]1O)C1CCCCC1 | . | . | -3 | . | . | . | .
O=S1(=O)c2ccc(N3CCC[C@@H]3CO)cc2O[C@@H]2CCN1C2 | . | . | -5 | . | . | . | .
CCc1ccccc1N(C(=O)c1snc(C(N)=O)c1N)C(C(=O)NCC1CCCO1)c1ccc(C)o1 (stereo unspecified) | 9 | 49* | 0 | -4 | 2 | 10 | -3
O=C(NCc1ccc(Cl)cc1)c1cnn2ccccc12 | 6 | 38* | -2 | 2 | 0 | 2 | -4
CC(C)Oc1cccc(-c2n[nH]c(=S)n2N=Cc2cccc([N+](=O)[O-])c2)c1 | . | . | 3 | . | . | . | .
COC(=O)[C@]12C[C@H](CC(=O)NCCc3ccccc3OC)C(=O)N(Cc3ccccc3)C1=C[C@H](COCc1ccccc1)O[C@@H]2C | . | . | 1 | . | . | . | .
CC(=O)NC1C(=O)N(CCc2ccccc2)c2ccc(Br)cc21 (stereo unspecified) | 4 | 2 | 4 | . | . | . | .
CCCc1cc(=O)oc2cc(OCC(=O)NC(Cc3c[nH]c4ccc(O)cc34)C(=O)O)c(Cl)cc12 (stereo unspecified) | 0 | 1 | -5 | -4 | . | . | .
Cc1cc(OCC(=O)Nc2cccnc2)c2c(C)c(C)c(=O)oc2c1 | 12 | 26 | 8 | -2 | -1 | . | .
O=C(O)CCc1nn2c3ccccc3n(Cc3ccccc3)c2nc1=O | 4 | 36* | -4 | -4 | 1 | 3 | 0
SMILES | GDH-TPI counter-1 | Mtb FBA inh | PrPC TRFRET | BJeLR viability | RecA splice inh | Mtb FBA confirm | GDH-TPI counter-2
CCOC(=O)COc1c(-c2ccc(OC)cc2)oc2ccccc2c1=O | 43* | 68* | -1 | 2 | 5 | + | +
Cc1cc(OC(C)C(=O)NC2CC(C)(C)NC(C)(C)C2)c2c(C)c(C)c(=O)oc2c1 (stereo unspecified) | 13 | 71* | -7 | . | . | + | +
COCCNC(=S)Nc1ccc2nc(N3CCOCC3)cc(C)c2c1 | 8 | 51* | -2 | -7 | -5 | 0 | -3
CCOC(=O)[C@@]12CCCC=C1N(CCc1ccc(Cl)cc1)C(=O)[C@H]2CC(=O)N1CCCC1 | . | . | -5 | . | . | . | .
O=C(NC1CCCCC1)c1ccc2ccccc2c1O | 27 | 28* | -4 | . | . | 5 | -3
CC(C)c1ccc(NC(=O)C2Cc3c(-c4ccc5c(c4)OCO5)ccnc3O2)cc1 (stereo unspecified) | 9 | 20 | 4 | . | . | . | .
CCN1CCSc2ccc(C(=O)NCc3cccc(F)c3)cc21 | 4 | 49* | 10 | -1 | -10 | + | 162*
COC(=O)c1cc(-c2c(C)oc3cc(O)ccc3c2=O)c(C)o1 | 29 | 76* | 0 | -2 | 0 | 29* | 32*
COC(=O)Cn1nc(-c2ccccc2)c2cccc(C(F)(F)F)c21 | . | . | -1 | . | . | . | .
COc1cc2c(cc1OC)C(c1ccc(-c3cc(Cl)ccc3Cl)o1)=NCC2 | 14 | 0 | . | 13 | 6 | . | .
CCCn1c(-c2cccc(F)c2)nc2c1c(=O)[nH]c(=O)n2Cc1ccccc1 | -1 | 6 | 14 | -6 | 0 | . | .
N/C(=N\OC(=O)c1cccc(C(F)(F)F)c1)c1cnccn1 | 4 | 2 | 6 | -14 | 0 | . | .
c1ccc(-c2cc(-c3nc4ccccc4[nH]3)c3ccccc3n2)cc1 | 23 | 60* | -7 | 6 | 6 | 69* | 71*
Cc1[nH]n(-c2ncc(-c3ccc(Cl)cc3)s2)c(=O)c1C(c1ccc(Cl)cc1)C(C#N)C#N (stereo unspecified) | 3 | -1 | . | -8 | 7 | . | .
COc1ccccc1Oc1nc(-c2ccccc2)cc(C)c1S(C)(=O)=O | 21 | 64* | 10 | 4 | 1 | 37* | 43*
O=C1C(NC(=O)N2c3ccccc3C=Cc3ccccc32)CCCCN1Cc1ccc(Cl)cc1 (stereo unspecified) | . | . | -6 | . | . | . | .
CCC(C)C(=O)Nc1nnc(-c2cccs2)s1 (stereo unspecified) | 10 | 32* | -1 | . | . | 51* | 47*
O=C(Nc1nc2ccc(SC(F)F)cc2s1)c1ccc(NS(=O)(=O)c2ccc(F)c(F)c2)cc1 | 29 | 55* | 9 | -11 | 1 | + | +
CC(C)CCNC(=O)C1COC(O)(C(Cc2ccccc2)NC(=O)[C@@H](NC(=O)OCc2ccccc2)C(C)C)CN1 (stereo partly specified) | . | . | -3 | . | . | . | .
Nc1nc(N2CCN(C(=O)c3ccco3)CC2)nc2ccccc12 | -3 | 45* | -10 | -15 | -2 | 7 | -4
C(=N\n1cnnc1)/c1nc2ccccc2[nH]1 | 20 | 74* | 0 | -5 | -1 | 60* | 49*
Cc1ccccc1CN1CCCCC(NC(=O)c2cc(-c3ccccc3)no2)C1=O (stereo unspecified) | . | . | -6 | . | . | . | .

Compound activity (PubChem)
